Experimental data reported in PubChem BioAssay (NCI).
The panel holds about 83,000 compounds, 20% with a hit somewhere; the sample as a whole holds those more often.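 Percent growth is the endpoint: 0 to 100 indicates growth inhibition (40 means 60% inhibition), 0 means no net growth, and negative values indicate cell death.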 Activity calls are given as the source filed them. The calls were made as follows: active = growth percent below 10; inactive = the rest.

Tests used:
Assay in all cases: NCI-60 one-dose screen, 48 h (100 = growth as untreated, 0 = no growth, -100 = all killed)
Details in all cases: 10 µM unless noted
DU-145 prostate = tested on: DU-145 prostate
K-562 leukemia = tested on: K-562 leukemia
MALME-3M melanoma = tested on: MALME-3M melanoma
MDA-MB-231 breast = tested on: MDA-MB-231 breast
RXF 393 renal = tested on: RXF 393 renal
SF-268 CNS = tested on: SF-268 CNS
SF-295 CNS = tested on: SF-295 CNS
SF-539 CNS = tested on: SF-539 CNS
UACC-257 melanoma = tested on: UACC-257 melanoma
M14 melanoma = tested on: M14 melanoma

Measured: growth

CNCCCOc1c(Br)cc(CCNC(=O)/C(Cc2cc(Br)c(OC)c(Br)c2)=N/O)cc1Br
active: DU-145 prostate -5.03% | K-562 leukemia -51.2% | MALME-3M melanoma -78% | MDA-MB-231 breast -69.8% | RXF 393 renal -5.85% | SF-268 CNS 4.43% | SF-295 CNS -65.5% | SF-539 CNS -73.9% | UACC-257 melanoma -45.3% | M14 melanoma -76.7%

C[C@]12CC[C@@H]3c4ccc(O)c(N)c4CC[C@H]3[C@@H]1CC[C@@H]2O
inactive: DU-145 prostate 110% | K-562 leukemia 79.8% | MALME-3M melanoma 129% | MDA-MB-231 breast 115% | RXF 393 renal 116% | SF-268 CNS 98.9% | SF-295 CNS 108% | SF-539 CNS 106% | UACC-257 melanoma 82.5% | M14 melanoma 100%

O=C(Nc1cccc(-n2ccc3c(NC(=O)c4ccccc4)ncnc32)c1)Nc1ccc(Cl)c(C(F)(F)F)c1
inactive: DU-145 prostate 42.2% | K-562 leukemia 13.6% | MALME-3M melanoma 46.5% | MDA-MB-231 breast 42.3% | RXF 393 renal 14.6% | SF-268 CNS 38.1% | SF-295 CNS 14.2% | SF-539 CNS 39.1% | UACC-257 melanoma 36% | M14 melanoma 28.1%

O=C(O)c1cccc(S(=O)(=O)c2ccccc2)c1
inactive: DU-145 prostate 107% | K-562 leukemia 107% | MALME-3M melanoma 87.7% | MDA-MB-231 breast 123% | RXF 393 renal 101% | SF-268 CNS 103% | SF-295 CNS 95% | SF-539 CNS 98.5% | UACC-257 melanoma 105% | M14 melanoma 95.9%

O=C(N/N=C/c1ccccc1O)c1ccccc1O
active: UACC-257 melanoma 5.06%
inactive: DU-145 prostate 38.7% | K-562 leukemia 37.8% | MALME-3M melanoma 47.9% | MDA-MB-231 breast 56.7% | RXF 393 renal 54% | SF-268 CNS 36.6% | SF-295 CNS 42.1% | SF-539 CNS 34.5% | M14 melanoma 36.5%

Nn1c(CN2CCN(c3cc4c(cc3F)c(=O)c(C(=O)O)cn4C3CC3)CC2)n[nH]c1=S
inactive: DU-145 prostate 107% | K-562 leukemia 101% | MALME-3M melanoma 94.6% | MDA-MB-231 breast 107% | RXF 393 renal 109% | SF-268 CNS 95.9% | SF-295 CNS 102% | SF-539 CNS 99.3% | UACC-257 melanoma 111% | M14 melanoma 105%

CCN(CC)c1ccc(C2CC(c3cc(OC)c(OC)c(OC)c3)=NN2)cc1 (stereo not given)
inactive: MALME-3M melanoma 108% | MDA-MB-231 breast 31.7% | SF-268 CNS 28.1% | SF-295 CNS 33.9% | UACC-257 melanoma 30.8%
active: DU-145 prostate -36.1% | K-562 leukemia 5.52% | RXF 393 renal -20.9% | SF-539 CNS -43.1% | M14 melanoma 5.55%

CCc1c(C)c2cc3c(c(C)c2oc1=O)OCC(=O)N3
inactive: DU-145 prostate 72.5% | K-562 leukemia 82.5% | MALME-3M melanoma 79% | MDA-MB-231 breast 65.6% | RXF 393 renal 68% | SF-268 CNS 68.3% | SF-295 CNS 71.7% | SF-539 CNS 67.8% | UACC-257 melanoma 84.3% | M14 melanoma 88.8%

CC(=O)Cc1cccnc1
inactive: DU-145 prostate 110% | K-562 leukemia 86.7% | MALME-3M melanoma 103% | MDA-MB-231 breast 99.9% | RXF 393 renal 103% | SF-268 CNS 104% | SF-295 CNS 99.2% | SF-539 CNS 102% | UACC-257 melanoma 96.8% | M14 melanoma 101%

CCOc1ccc(NC(=O)Nc2cc(C(C)C)ccc2C)cc1
active: RXF 393 renal -31.8%
inactive: DU-145 prostate 93.2% | K-562 leukemia 85% | MALME-3M melanoma 105% | MDA-MB-231 breast 16.7% | SF-268 CNS 69.2% | SF-295 CNS 104% | SF-539 CNS 90% | UACC-257 melanoma 66.4% | M14 melanoma 93.4%

CCCC(=O)Oc1ccc(/C(=C(\C)c2ccc(Cl)cc2)c2ccc(OCCN(CC)CC)cc2)cc1
active: DU-145 prostate -22.9% | K-562 leukemia -19.6% | MALME-3M melanoma -77.5% | MDA-MB-231 breast -40.9% | RXF 393 renal -79.5% | SF-268 CNS -9.12% | SF-295 CNS -75.9% | SF-539 CNS -77.9% | UACC-257 melanoma -62.2% | M14 melanoma -71.8%

CN1CCN(Cn2nc(-c3cc(F)c(Cl)cc3Cl)n(/N=C/c3ccc(N(C)C)cc3)c2=S)CC1
inactive: DU-145 prostate 87.3% | K-562 leukemia 22.4% | MALME-3M melanoma 63.4% | MDA-MB-231 breast 102% | RXF 393 renal 82.7% | SF-268 CNS 102% | SF-295 CNS 48.4% | SF-539 CNS 78.1% | UACC-257 melanoma 93.8% | M14 melanoma 37.3%

CO[C@H]1/C=C/C=C/C=C/C[C@H](OC(=O)[C@@H](C)NC(=O)C2CCCCC2)[C@H](C)[C@@H](O)/C(C)=C\CCC2=CC(=O)C=C(NC(=O)C1)C2=O
active: DU-145 prostate -13.8% | K-562 leukemia 3.3% | MALME-3M melanoma -7.99% | MDA-MB-231 breast 5.38% | RXF 393 renal -40.2% | SF-268 CNS -7.66% | SF-295 CNS -33.5% | SF-539 CNS -49.3% | UACC-257 melanoma -18.9% | M14 melanoma -40.3%

Nc1ccc(S(=O)(=O)Nc2ccnn2-c2ccccc2)cc1
inactive: DU-145 prostate 118% | K-562 leukemia 89% | MALME-3M melanoma 103% | MDA-MB-231 breast 102% | RXF 393 renal 120% | SF-268 CNS 107% | SF-295 CNS 102% | SF-539 CNS 103% | UACC-257 melanoma 103% | M14 melanoma 109%

C#CC(=O)/C=C/CCCCCCC#CC(=O)CCC(=O)C#CCCCCCC/C=C/C(=O)C#C
active: K-562 leukemia 0.258% | MALME-3M melanoma -68.3% | MDA-MB-231 breast -6.98% | RXF 393 renal -36.7% | SF-539 CNS -34.5% | M14 melanoma -19.2%
inactive: DU-145 prostate 35.3% | SF-268 CNS 22.5% | SF-295 CNS 71.7% | UACC-257 melanoma 62.9%

COc1ccc(CNc2nc3ccccc3c3c(=O)c4ccccc4sc23)cc1OC
inactive: DU-145 prostate 74% | K-562 leukemia 69.3% | MALME-3M melanoma 66.6% | MDA-MB-231 breast 61.5% | RXF 393 renal 61% | SF-268 CNS 78.7% | SF-295 CNS 68.3% | SF-539 CNS 81% | UACC-257 melanoma 88.6% | M14 melanoma 86.2%

CN[C@@H](CCCNC(N)=NC/C=C(/C)CCC=C(C)C)C(=O)N(C)[C@@H](CCCNC(N)=NCC=C(C)C)C(=O)N[C@H](C)[C@H](OS(=O)(=O)O)c1ccc(OS(=O)(=O)O)c(COS(=O)(=O)O)c1
inactive: DU-145 prostate 108% | K-562 leukemia 110% | MALME-3M melanoma 117% | MDA-MB-231 breast 95.5% | RXF 393 renal 102% | SF-268 CNS 101% | SF-295 CNS 112% | SF-539 CNS 104% | UACC-257 melanoma 92.5% | M14 melanoma 105%

O=c1[nH]ccc2nc(N3CCC(O)CC3)nc(Nc3cccc(C(F)(F)F)c3)c12
inactive: DU-145 prostate 72% | K-562 leukemia 44.7% | MALME-3M melanoma 64.5% | MDA-MB-231 breast 88.3% | RXF 393 renal 54.4% | SF-268 CNS 67.1% | SF-295 CNS 96.8% | SF-539 CNS 80.4% | UACC-257 melanoma 16.3% | M14 melanoma 39.1%

COc1ccc(OCC(O)CN2CCN(c3ccc(Cl)cc3)CC2)cc1 (stereo not given)
inactive: DU-145 prostate 112% | K-562 leukemia 105% | MALME-3M melanoma 106% | MDA-MB-231 breast 88.1% | RXF 393 renal 98% | SF-268 CNS 105% | SF-295 CNS 92.1% | SF-539 CNS 95.5% | UACC-257 melanoma 81.9% | M14 melanoma 102%

CCOC(=O)c1cnc2c(OC)ccc(OC)c2c1Cl
inactive: DU-145 prostate 118% | K-562 leukemia 116% | MALME-3M melanoma 98.3% | MDA-MB-231 breast 128% | RXF 393 renal 115% | SF-268 CNS 98.9% | SF-295 CNS 110% | SF-539 CNS 104% | UACC-257 melanoma 101% | M14 melanoma 106%

S=c1ssnc1-c1ccccn1
inactive: DU-145 prostate 41.6% | MALME-3M melanoma 52% | MDA-MB-231 breast 44.3% | SF-268 CNS 24.9% | SF-295 CNS 40.4% | SF-539 CNS 14.5% | UACC-257 melanoma 93.3% | M14 melanoma 24.5%
active: K-562 leukemia -35.5% | RXF 393 renal -0.23%

CC1(C)Cc2c(Br)c(Br)c(Br)c(OCC(O)CN3CCN(c4ccccn4)CC3)c2O1 (stereo not given)
inactive: DU-145 prostate 106% | K-562 leukemia 36.4% | MALME-3M melanoma 88.2% | MDA-MB-231 breast 57.4% | RXF 393 renal 99.7% | SF-268 CNS 79.1% | SF-295 CNS 81.5% | SF-539 CNS 95.1% | UACC-257 melanoma 105% | M14 melanoma 99.2%

O=C1c2ccccc2OC=C(c2ccccc2)N1CCCCNc1ccc(F)cc1
inactive: DU-145 prostate 98.9% | K-562 leukemia 68.1% | MALME-3M melanoma 82.3% | MDA-MB-231 breast 74.9% | RXF 393 renal 97.9% | SF-268 CNS 78.3% | SF-295 CNS 86% | SF-539 CNS 100% | UACC-257 melanoma 83.6% | M14 melanoma 76.7%

C=C1C(=O)O[C@H]2[C@H]1CC/C(COC(=O)CCCC(=O)OC/C1=C/CC[C@@]3(C)O[C@H]3[C@H]3OC(=O)C(=C)[C@@H]3CC1)=C\CC[C@@]1(C)O[C@@H]21
inactive: DU-145 prostate 20.8% | SF-268 CNS 44.2% | SF-295 CNS 78.3%
active: K-562 leukemia 7.38% | MALME-3M melanoma -8.44% | MDA-MB-231 breast 2.73% | RXF 393 renal -74.2% | SF-539 CNS 0.465% | UACC-257 melanoma -39.9% | M14 melanoma -33.1%

COc1cc(NC(=O)C#Cc2ccccc2)c(OC)cc1Cl
inactive: DU-145 prostate 83.6% | K-562 leukemia 20.6% | MALME-3M melanoma 61.4% | MDA-MB-231 breast 26.6% | RXF 393 renal 83.5% | SF-268 CNS 39.8% | SF-295 CNS 75.1% | SF-539 CNS 66.6% | UACC-257 melanoma 89.2% | M14 melanoma 49.8%

CCN1CCN(Cc2ccc(NC(=O)Nc3cccc(-n4ccc5c(NC(=O)c6ccccc6)nccc54)c3)cc2C(F)(F)F)CC1
inactive: DU-145 prostate 88.8% | K-562 leukemia 49.3% | MALME-3M melanoma 64% | MDA-MB-231 breast 82% | RXF 393 renal 79.5% | SF-268 CNS 85.3% | SF-295 CNS 55.7% | SF-539 CNS 81.1% | UACC-257 melanoma 73.9% | M14 melanoma 76%

O=S(=O)(Nc1cccc2cc(OS(=O)(=O)c3ccccc3)ccc12)c1ccccc1
inactive: DU-145 prostate 92% | K-562 leukemia 25.2% | MALME-3M melanoma 56.2% | MDA-MB-231 breast 76.4% | RXF 393 renal 86.5% | SF-268 CNS 74.2% | SF-295 CNS 59.3% | SF-539 CNS 63.4% | UACC-257 melanoma 75.6% | M14 melanoma 40.3%
